Assay results from PubChem BioAssay (NCATS).
Records with an inconclusive call do not appear. Calls of active or inactive are those of the source. The call rests on the fitted dose curve; in most records, active means well fitted inhibition curve with a large enough effect; inconclusive means small, poorly fitted or top-dose-only effect; inactive means flat fitted curve, though single readings scatter. Square brackets hold non-standard residues; d marks the D form. Peptide text beside a SMILES is read from it. PhLac = O=C(O)[CH](O)Cc1ccccc1; NMeV = CN[CH](C(=O)O)C(C)C

The compounds below were run against Aldehyde dehydrogenase, mitochondrial (Homo sapiens) (UniProt P05091) (assay: qHTS for Inhibitors of the Aldehyde Dehydrogenase Family (ALDH2) Primary screen (AID 2061308;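 further: plate controls were vehicle for no effect and reference inhibitor for full effect; nearly all actives have a fitted effect of over 55% in size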)). Details: ALDH2 enzyme inhibition qHTS, 1536-well; series mostly up to 56 µM; activity change, negative = inhibition: at the top concentration.

| Compound | activity change, negative = inhibition |
| --- | --- |
| CC1(C)CC[C@]2(C(=O)O)CC[C@]3(C)C(=CCC4[C@@]5(C)CC[C@H](O[C@@H]6O[C@H](C(=O)O)[C@@H](O)[C@H](O)[C@H]6O)C(C)(C)C5CC[C@]43C)C2C1 (stereo not given in full) | -4.85% [at 16.9 µM] (inactive) |
| CC1(C)CC2C(O)c3cocc3CC(C)(O)C2C1 (stereo not given) | 10.3% (inactive) |
| CC(=O)O[C@H]1[C@H](O[C@H]2[C@@H]3C=CO[C@@H](O[C@@H]4O[C@H](CO)[C@@H](O)[C@H](O)[C@H]4O)[C@@H]3[C@@]3(CO)O[C@@H]23)O[C@@H](C)[C@H](OC(=O)/C=C/c2ccccc2)[C@H]1OC(=O)/C=C/c1ccccc1 | 3.52% [at 16.9 µM] (inactive) |
| CCC/C=C1\OC(=O)C2=C1CCC(O)C2O (stereo not given) | 1.84% (inactive) |
| CC1CCC2(C(=O)O)CCC3(C)C(=CCC4C5(C)CCC(OC(=O)/C=C/c6ccccc6)C(C)(C)C5CCC43C)C2C1C (stereo not given) | 6.28% [at 16.9 µM] (inactive) |
| C=C1CC[C@@]2(OC1)O[C@H]1CC3[C@@H]4CC=C5C[C@@H](O)C[C@@H](O[C@@H]6OC[C@H](O)[C@H](O)[C@H]6O[C@@H]6O[C@@H](C)[C@H](O)[C@@H](O)[C@H]6O)[C@]5(C)C4CC[C@]3(C)[C@H]1[C@@H]2C (stereo not given in full) | 0.746% [at 16.9 µM] (inactive) |
| COC(=O)CC(O)CC(O)/C=C/c1c(C)ccc2c1C(OC(C)=O)CC(C)C2 (stereo not given) | 25.1% (inactive) |
| CCC(CC)n1ccc2c(C(=O)NCc3c(C)cc(C)[nH]c3=O)cc(C#N)cc21 | 1.77% (inactive) |
| CC(=O)OC1C(c2ccccc2)CCC(c2ccccc2)C1OC(C)=O (stereo not given) | 5.91% (inactive) |
| CC(C)=CCC[C@](C)(O[C@@H]1O[C@H](CO)[C@@H](O)[C@H](O)[C@H]1O)[C@H]1CC[C@]2(C)[C@@H]1[C@H](O)CC1[C@@]3(C)CC[C@H](O)C(C)(C)C3[C@@H](O[C@@H]3O[C@H](CO)[C@@H](O)[C@H](O)[C@H]3O)C[C@]12C (stereo not given in full) | 3.81% [at 16.9 µM] (inactive) |
| CC(=O)O[C@@H]1C[C@@]23C[C@@]24CC[C@H](OC2OC[C@@H](O)[C@H](O)[C@H]2O)C(C)(C)[C@@H]4CC[C@H]3[C@]2(C)CC3OC4(C[C@@H](C)C3[C@@]12C)OCC1(C)OC14 (stereo not given in full) | -3.02% [at 16.9 µM] (inactive) |
| COc1ccc(/C=C/C(=O)O[C@H]2[C@@H]3C=CO[C@@H](O[C@@H]4O[C@H](CO)[C@@H](O)[C@H](O)[C@H]4O)[C@@H]3[C@@]3(CO)O[C@@H]23)cc1O | 0.868% [at 28 µM] (inactive) |
| [N-]=[N+]=N[C@]1(CO)O[C@@H](n2ccc(=O)[nH]c2=O)[C@@H](O)[C@@H]1O | -7.49% (inactive) |
| CC(C)[C@H]1CCC(CO)=C[C@@H]1/C=C(\CO)C(=O)O | 0.267% (inactive) |
| CCn1cc(NC(=S)Nc2cc(Cl)ccc2OC)c(C(N)=O)n1 | 5.71% (inactive) |
| COCCOCCOc1ccc(C2=N[C@@](C)(C(=O)O)CS2)c(O)c1 | -26.7% (inactive) |
| CC(=O)OC(C)C(C)(O)C(=O)O[C@@H]1CC[C@]2(C)CC(=O)C(=C(C)C)C[C@H]2[C@]1(C)OC(C)=O (stereo not given in full) | -19.7% [at 28 µM] (inactive) |
| OCc1ccc(O[C@@H]2O[C@H](CO)[C@@H](O)[C@H](O)[C@H]2O)cc1 | 9.1% (inactive) |
| CC1OC(O[C@H]2CC[C@@]3(C)C(CC[C@]4(C)C3CC=C3C5CC(C)(C)CC[C@]5(C(=O)OC5OC(CO)C(OC6OC(COC7OCC(O)C(O)C7O)C(O)C(O)C6O)C(O)C5O)CC[C@]34C)C2(C)C)C(O)C(O)C1OC1OCC(OC2OCC(O)C(O)C2O)C(O)C1O (stereo not given in full) | -20.7% [at 11.2 µM] (inactive) |
| CC1(C)C2CC[C@]3(C)C(C(=O)C=C4[C@H]5C[C@@](C)(C(=O)O)CC[C@]5(C)CC[C@]43C)[C@@]2(C)CC[C@@H]1O (stereo not given in full) | 6.67% [at 28 µM] (inactive) |

| Compound | activity change, negative = inhibition |
| --- | --- |
| CC1=CC(=O)CC(C)(C)[C@@]1(O)/C=C/C(C)O[C@@H]1O[C@H](CO)[C@@H](O)[C@H](O)[C@H]1O (stereo not given in full) | 5.85% [at 28 µM] (inactive) |
| COc1ccc(-n2[nH]c3c(cnc4ccccc43)c2=O)cc1 | -4.12% (inactive) |
| c1nc(NC2CCCCCC2)c2cc(CNC[C@H]3CCCO3)sc2n1 | 10.1% (inactive) |
| C/C=C(\C)C(=O)OCC1OC(OC2OC(COC(=O)/C(C)=C/C)C(OC3OC(CO)C(OC(=O)/C(C)=C/C)C(OC(=O)/C(C)=C/C)C3O)C(O)C2O)C(O)C(O)C1OC1OC(CO)C(OC(=O)/C(C)=C/C)C(OC(=O)/C(C)=C/C)C1O (stereo not given) | 3.06% [at 16.9 µM] (inactive) |
| C[C@H](NC(c1cccc(C[P+](=O)O)c1)[C@H](C)O)c1ccc(Cl)c(Cl)c1 (stereo not given in full) | -7.94% (inactive) |
| CC12CCC(OC3OC(CO)C(O)C(OC4OC(CO)C(O)C(O)C4O)C3O)CC1CCC1C2CCC2(C)/C(=C3/COC(=O)C3)CCC12O (stereo not given) | 7% [at 16.9 µM] (inactive) |
| C=C1C(=O)OC2CC(C)C(CCC(C)=O)=CCC12 (stereo not given) | 2.49% (inactive) |
| COc1c(/C=C/C(C)(C)O)ccc2c1C(=O)OCc1cc(C)cc(O)c1O2 | -3.96% (inactive) |
| CC(C)C(C(=O)N1CCCC1C(=O)O)N(C)C(=O)C(O)Cc1ccccc1 (stereo not given) (H-[PhLac]-[NMeV]-Pro-OH; configuration not given here) | -11.3% (inactive) |
| C=CC(C)(CC/C=C(\C)CC/C=C(\C)CC(O)/C=C(\C)C(=O)O)O[C@@H]1O[C@H](CO)[C@@H](O)[C@H](O)[C@H]1O[C@@H]1O[C@H](CO)[C@@H](O)[C@H](O)[C@H]1O (stereo not given in full) | 7.16% [at 16.9 µM] (inactive) |
| CC1OC(OC2CCC3(C)C(CCC4(C)C3CC=C3C5CC(C)(C)CCC5(C(=O)OC5OC(CO)C(O)C(O)C5O)CCC34C(=O)O)C2(C)C)C(O)C(O)C1O (stereo not given) | 3.5% [at 16.9 µM] (inactive) |
| Cc1cc(Cn2cnc3c2CC(C(=O)O)N(C(=O)C(c2ccccc2)c2ccccc2)C3)ccc1N(C)C (stereo not given) | 0.512% (inactive) |
| Cc1ccc([C@@H]2CC=C(C(=O)O)[C@H](c3ccc(C(C)(C)C)cc3)N2S(=O)(=O)c2ccc(C)cc2)cc1 | -0.0598% (inactive) |
| CC(C)C1=CCC(C)(O)C(OC2OC(CO)C(O)C(O)C2O)C1 (stereo not given) | -16.1% (inactive) |
| CC(=O)OCC1OC(OC2COC(OC3COC(OC4C(OC5C(CO)OC(OC6CCC7(C)C(CCC8(C)C7CC=C7C9CC(C)(C)CCC9(C(=O)OC9OC(CO)C(O)C(O)C9OC9OCC(OC%10OCC(O)(CO)C%10O)C(O)C9O)C(O)CC78C)C6(C)C)C(O)C5O)OCC(O)C4O)C(O)C3O)C(O)C2O)C(OC(=O)/C=C/c2ccccc2)C(O)C1OC(C)=O (stereo not given) | 6.5% [at 11.2 µM] (inactive) |
| Cc1cccc(-c2[nH]ncc2-c2ccnc3ccccc23)n1 | -5.47% (inactive) |
| CC1(C)CCCC2(C)C1C(O)C=C(CO)C2(O)C(=O)O (stereo not given) | 2.03% (inactive) |
| C[C@H]1[C@H](C)CC[C@]2(C(=O)O[C@@H]3O[C@H](CO)[C@@H](O)[C@H](O)[C@H]3O)CC[C@]3(C(=O)O)C(=CCC4[C@@]5(C)CC[C@H](O[C@@H]6O[C@H](CO)[C@@H](O)[C@H](O)[C@H]6O)C(C)(C)C5CC[C@]43C)[C@H]12 (stereo not given in full) | -1.36% [at 16.9 µM] (inactive) |
| CC(=O)O[C@@H]1[C@@H](OC(C)=O)[C@H](C)O[C@@H](O[C@H]2[C@@H]3C=CO[C@@H](O[C@@H]4O[C@H](CO)[C@@H](O)[C@H](O)[C@H]4O)[C@@H]3[C@@]3(CO)O[C@@H]23)[C@@H]1OC(=O)/C=C/c1ccccc1 | 31.3% [at 16.9 µM] (inactive) |
| O=C(CSc1nc2ccccc2c(=O)n1-c1ccccc1)Nc1ccc2c(c1)CCC2 | -12.1% (inactive) |
